Reference: PubChem BioAssay (NCI)
About 79,000 compounds went through this panel and 15% of them were active in at least one assay; those are over-represented in the sample as a whole. Unmarked numbers belong to inactive results. The source made the active and inactive calls. Rule as the data show it: active = growth inhibition above about 70%; inactive = the rest.

Columns and labels:
[1] = NCI Yeast Anticancer Drug Screen. Data for the rad50 strain (AID 155);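 also: 0% = growth of vehicle-only cultures of the same strain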; conditions: S. cerevisiae rad50 strain growth inhibition; at 50.0 µM; stronger effect = higher value
Summary of the method: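 DNA repair mutant yeast, compound exposure, growth read-out; inhibition is taken relative to vehicle.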

[2] = NCI Yeast Anticancer Drug Screen. Data for the mec2-1 strain (AID 157); conditions: S. cerevisiae mec2-1 strain, at 50.0 µM, stronger effect = higher value
Summary of the method: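 Strain: mec2-1 (DNA repair/cell cycle alteration). Compound exposure, then growth measured; inhibition expressed relative to vehicle.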

[3] = NCI Yeast Anticancer Drug Screen. Data for the sgs1 mgt1 strain (AID 161);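 also: 0% = growth of cultures given vehicle only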; conditions: S. cerevisiae sgs1 mgt1 strain, at 50.0 µM, stronger effect = higher value
Summary of the method: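 Test agents were incubated with a DNA-repair-mutant yeast strain. Growth was then read and compared against vehicle-treated controls.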

[4] = NCI Yeast Anticancer Drug Screen. Data for the cln2 rad14 strain (AID 165);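 also: 0% = growth equal to vehicle treated cultures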; conditions: S. cerevisiae cln2 rad14 strain, at 50.0 µM, stronger effect = higher value
Summary of the method: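 Compounds are applied to the cln2 rad14 yeast strain, and growth is then compared with that of vehicle-treated cultures to give inhibition.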

[5] = NCI Yeast Anticancer Drug Screen. Data for the bub3 strain (AID 167); conditions: S. cerevisiae bub3 mutant strain, at 50.0 µM, stronger effect = higher value
Summary of the method: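 In this screen, a yeast mutant lacking normal mitotic checkpoint function is challenged with compound. Relative growth versus vehicle gives the inhibition value.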

[6] = NCI Yeast Anticancer Drug Screen. Data for the mlh1 rad18 strain (AID 175); conditions: S. cerevisiae mlh1 rad18 strain growth inhibition; at 50.0 µM; stronger effect = higher value
Summary of the method: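 Read-out is yeast growth inhibition, calculated against vehicle-only controls. The compound was applied to a strain engineered with DNA damage repair alterations.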

Row | SMILES | growth inhibition [1] | growth inhibition [2] | growth inhibition [3] | growth inhibition [4] | growth inhibition [5] | growth inhibition [6]
1 | Nc1ccc2c(c1)Cc1c-2cc(Cl)c(N)c1Cl | 8.85% | -0.65% | -18.8% | 6.5% | 13.8% | 6.2%
2 | CC1(Cn2ccc(=O)[nH]c2=O)CC(C2(C)OCCO2)C(=O)O1 (centres undefined) | -16.6% | -22.3% | -33.1% | -30.7% | -19% | -14.4%
3 | O=C(Cn1c2c(c3ccccc31)CCCC2)N1CCCCC1 | -40.5% | -74% | -31.2% | -22.2% | -8.6% | -26.2%
4 | CC(C)C(N=Cc1ccccc1O)C(=O)O (centres undefined) | -8.35% | -21.9% | -10.2% | -5.75% | -47.9% | -4.3%
5 | O=S1(=O)CC(N2CCCCC2)C2=C(O1)c1ccccc1N(c1ccccc1)C2 (centres undefined) | 1.8% | -16.9% | -11.1% | 16.9% | -0.4% | -26.1%
6 | CCCCCCCCCCCCCCCCCCNc1ccccc1 | -6.15% | 9.15% | 12.2% | -29.8% | 1.15% | 16.2%
7 | Fc1cccc2cccnc12 | 0.05% | -4.45% | 11.2% | 5.65% | 12.7% | 7.4%
8 | COCOc1ccc(C=O)cc1 | 9.75% | 13.1% | -14.3% | -4.6% | -14.1% | -5.65%
9 | C1CCC2(CC1)CCCN2 | 7.15% | 3.35% | 1.4% | -3.5% | -1.75% | 6.35%
10 | NC(=O)c1cc(Br)ccc1O | 11.2% | -12.7% | 6.9% | 8.9% | -19.4% | 17.2%
11 | Cc1c(Cl)cccc1NC(=O)Nc1ccc(S(N)(=O)=O)cc1 | 0.7% | 29.4% | 39.4% | 1.4% | 21.8% | 19.1%
12 | NC(=O)c1ncccc1C(=O)O | -9.2% | -9.65% | -18.6% | 2.3% | -13.6% | -12.2%
13 | N#CC(CCc1ccc([N+](=O)[O-])cc1)(CCc1ccc([N+](=O)[O-])cc1)C(N)=O | 38.4% | 19.4% | 35.9% | -14.2% | 24.9% | 49.2%
14 | Nc1ccc2ccccc2c1C(=O)c1ccccc1 | 0.95% | -1.55% | -15.2% | 37.1% | -23.6% | -5.75%
15 | N[C@H](CCC(=O)NCP(=O)(O)O)C(=O)O | -43.7% | -42.6% | -44.7% | -7.1% | -10.8% | -41.1%
16 | CC/C(=N/NC(N)=O)C1C=COC=C1 | -5.75% | 2% | -0.1% | -6.8% | -11.8% | 1.2%
17 | C[C@H]1C(=O)CCC2[C@]3(C)CC4OC(=O)C5(CC[C@@]6(C)CCC(C)(C)CC6C45C)C3CC[C@@]21C (some centres undefined) | -0.7% | -7.25% | -25.9% | -3.65% | -34.9% | -15%
18 | C/C=C(\c1ccccc1)N1CCOCC1 | 17.9% | -9.15% | -8.6% | -37.5% | 7.1% | 5.25%
19 | Fc1nc(F)nc(-c2c3ccccc3c3n2CCS3)n1 | 1.65% | 14.1% | 9.1% | 15.3% | 4.7% | 7.2%
20 | Cc1nc2ccc(N)cc2oc1=O | 6.55% | 15.1% | 15.2% | -28.9% | 0.8% | 9.35%

Row | SMILES | growth inhibition [1] | growth inhibition [2] | growth inhibition [3] | growth inhibition [4] | growth inhibition [5] | growth inhibition [6]
21 | C=CCCCCCCCCCO | -9.2% | -11% | -1.9% | 10.8% | -18.4% | -1.8%
22 | CC/C(Cl)=N\OC(=O)Nc1ccc(F)cc1F | 2.2% | -12.1% | -4.05% | 7.05% | -6.45% | -26.4%
23 | CC(C)(C)NC(=O)NCc1ccc(Cl)c(Cl)c1 | 2.95% | 27.4% | 17.8% | -6.05% | -5.05% | 21.6%
24 | Cc1cn(CCCn2cnc3c(N)ncnc32)c(=O)[nH]c1=O | -12.7% | -31.6% | -9.55% | -6.6% | -31.4% | -2.9%
25 | ON(C(=S)Nc1ccccc1)c1ccccc1 | 20.9% | 12.8% | 21.1% | -13.7% | 8.3% | 15.9%
26 | CCOC(=O)c1c(-c2ccc(OC)cc2)c(C#N)c(=S)n(C2OC(CO)C(O)C(O)C2O)c1-c1ccccc1 (centres undefined) | 6.7% | -29% | -20% | -11.6% | -12.4% | 2.95%
27 | COC(=O)C(C)c1cccc2ccc3ccccc3c12 (centres undefined) | 16.3% | -11.7% | 16.2% | 9.55% | 15.2% | 23.4%
28 | CCCCNC(=O)Nc1cc(C)ccc1C | -0.4% | 1.95% | -0.7% | -9.75% | 8.2% | 2.1%
29 | COC(=O)C1CC(c2ccc(Cl)cc2)=NO1 (centres undefined) | 36.4% | 8.25% | 8.5% | 5.3% | 1.5% | 47.1%
30 | Clc1ccc(CSc2cnnc(SCc3ccc(Cl)cc3Cl)c2SCc2ccc(Cl)cc2Cl)c(Cl)c1 | 5.9% | 5.9% | 8.05% | 2.25% | -5.15% | -6.6%
31 | Clc1ccccc1CSc1cnnc(SCc2ccccc2Cl)c1SCc1ccccc1Cl | -0.1% | 13.3% | 6.4% | 22.9% | 10.7% | 27.6%
32 | CC1OC(OC2C(OC(=O)[C@@H]3CC(C)(C)C[C@H]4C5=CC[C@@H]6[C@@]7(C)C[C@H](O)[C@H](OC8OC(CO)C(O)C(O)C8O)[C@@](C)(CO)[C@@H]7[C@H](O)C[C@@]6(C)[C@]5(C)CC[C@@]34C)OCC(O)C2O)C(O)C(O)C1O (some centres undefined) | -22.4% | -20.7% | -18.1% | -14.2% | -1.8% | -64.4%
33 | Cc1cc(C(=O)C(C(c2ccccc2)N2CCOCC2)N2CCOCC2)ccc1Cl (centres undefined) | 4.6% | 7.15% | 12.8% | -1.35% | 10.8% | 26.9%
34 | NC1=NOC(=O)C1c1ccccc1 (centres undefined) | -19.1% | -45.3% | -10.2% | 2.55% | -9.5% | -19.8%
35 | OCC1COC(c2ccc(Cl)cc2)O1 (centres undefined) | -10.1% | -10.4% | -19.8% | -17.9% | -16.4% | -7.75%
36 | CC1(C)C(c2ccccc2)C12CCC1(C2=O)C(c2ccccc2)C1(C)C (centres undefined) | -41.8% | -27.8% | -36% | -6.8% | -16.9% | -52.4%
37 | C=Cc1c2ccccc2cc2c1ccc1ccccc12 | 89.3% (active) | 95.2% (active) | 93.5% (active) | 87.2% (active) | 93.3% (active) | 95.2% (active)
38 | CCc1occc(=O)c1O | 16.6% | -6.95% | -1.75% | 1.75% | 16.8% | -9.1%
39 | Cc1ccc(S(=O)(=O)NCCN)cc1 | 9.45% | 11.2% | 24.2% | -19.5% | -6.4% | -3.3%
